NTR1 agonist: agonists of human NTR1, primary screen, imaging, U2OS cells, beta-arrestin-GFP, high content | Neurotensin receptor type 1 (Homo sapiens), P30989 | NTR1-U2OS beta-arrestin-GFP spot imaging, agonist mode | activation, % at 20 µM | hit rate 0.17% among 330,000;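 active = activation at or above 40% of the spot to cytoplasm intensity ratio, with at least 20 cells analyzed; inconclusive = wells under 20 cells, flagged as cytotoxic or low count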;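 note: 0% = DMSO without peptide and 100% = 100 nM NTR1 peptide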
Target sequence (P30989 whole entry, looked up): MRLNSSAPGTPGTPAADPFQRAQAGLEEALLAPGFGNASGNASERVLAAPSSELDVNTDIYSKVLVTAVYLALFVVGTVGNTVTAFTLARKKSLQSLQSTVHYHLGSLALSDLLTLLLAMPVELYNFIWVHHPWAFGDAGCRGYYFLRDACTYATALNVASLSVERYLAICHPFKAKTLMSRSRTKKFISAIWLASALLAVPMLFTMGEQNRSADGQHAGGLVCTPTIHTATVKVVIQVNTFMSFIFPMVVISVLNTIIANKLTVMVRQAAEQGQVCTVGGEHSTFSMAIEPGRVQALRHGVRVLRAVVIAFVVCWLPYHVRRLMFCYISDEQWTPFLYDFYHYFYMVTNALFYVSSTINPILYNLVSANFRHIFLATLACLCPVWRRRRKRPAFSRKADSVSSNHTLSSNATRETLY
H9c2 protect: cardioprotection against H2O2-induced cell death, primary screen, uHTS, H9c2 cells, ATPLite luminescence. H9c2 cardiomyocytes, H2O2 injury protection, 2 h. protection from H2O2 cell death, % at 20 µM. hit rate 0.63% among 360,000. AID 588492, 2011;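 active = compounds giving at least 50% protection of heart cells from peroxide-induced death in the single-dose screen, raw or plate-pattern-corrected value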;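 note: 0% = DMSO wells with peroxide and 100% = DMSO wells without peroxide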
UBC9 SUMO inh: inhibitors of in vitro SUMOylation cascade, primary screen, biochemical, HTRF, uHTS. HTRF SUMOylation assay, SAE1/SAE2 + UBC9. inhibition, % at 35 µM. hit rate 0.36% among 290,000. AID 2006, 2009; in the data active = inhibition above about 50%, passing the limit was not always enough; inconclusive = no clear call, values can overlap the other calls
ALR inh: inhibitors of human ALR sulfhydryl oxidase, primary screen, biochemical, H2O2 detection, HRP-luminol luminescence, single point. FAD-linked sulfhydryl oxidase ALR (Homo sapiens), P55789. purified ALR, DTT oxidation. inhibition, % (concentration not given with the values). hit rate 3.8% among 290,000;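 active = mean replicate inhibition above about 79%, with every replicate also reaching it, limit read from the data; inconclusive = only one of the two criteria met; inactive = mean below limit and not every replicate reaching it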
NTR1 ag conf: NTR1 agonists, single-dose retest, confirmation, imaging, U2OS cells, beta-arrestin-GFP, single concentration | shares compounds with NTR1 agonist | AID 504550, 2011 | hit rate 38% among 480 | activation, % at 20 µM | NTR1-U2OS beta-arrestin-GFP translocation imaging;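 active = mean activation at 20 µM of at least 40%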;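 note: 0% = DMSO without peptide and 100% = 100 nM NTR1 peptide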
An asterisk follows results filed as active; u = inconclusive; x = not tested or not shown. Most compounds without a hit are left out; they make up all but 3.9% or so of the library.

SMILES | NTR1 agonist | H9c2 protect | UBC9 SUMO inh | ALR inh | NTR1 ag conf
COc1cc(C(=O)/C=C/c2cccnc2)c([N+](=O)[O-])cc1OC | 42.2* | 2.3 | x | x | 47.0*
Cc1ccc(NN2C(=O)C=CC2=O)cc1 | -1.4 | 3.1 | 0.6 | x | x
Nc1cccc(S(=O)(=O)Nc2ccccc2)c1 | 1.1 | -4.3 | 6.3 | -3.5 | x
O=C(COC(=O)/C=C/C(=O)OCC(=O)NC12CC3CC(CC(C3)C1)C2)NC12CC3CC(CC(C3)C1)C2 | 85.1* | -5.9 | 10.1 | 47.0 | 40.2*
CC(C)c1ccc(Nc2nnc(SC3CCOC3=O)s2)cc1 (stereo not given) | 52.4* | -13.5 | -4.8 | -3.0 | 75.9*
CC(C)C(=O)N1CCN(c2ccc(NC(=O)c3ccc4c(c3)OCCO4)cc2Cl)CC1 | 90.1* | 19.7 | 6.0 | -5.0 | 84.7*
COc1ccc(-c2csc(N3CCN(c4cc(C)nc5ccccc45)CC3)n2)cc1OC | 43.9* | 16.2 | 0.8 | -9.8 | 41.5*
CCCN(CC(=O)Nc1ccccc1C)C(=O)COC(=O)CSc1ccc([N+](=O)[O-])cc1 | 0.0 | -4.4 | x | -43.4 | x
CC(CNC(=O)c1ccc(OC2CCN(Cc3ccccn3)CC2)cc1)c1ccccc1 (stereo not given) | -0.5 | -5.6 | 8.2 | x | x
COc1cccc(/C=C/C(=O)c2ccc(C)c([N+](=O)[O-])c2)c1 | 66.3* | -10.7 | -15.2 | u | 1.6
Cc1ccc(-c2csc3ncnc(Sc4nnc(CN5CCCCCC5=O)o4)c23)cc1 | 48.6* | -2.1 | -26.0 | 20.8 | 55.6*
COc1ccc(CC(=O)Nc2ccc(N3CCOCC3)cc2)cc1OC | -0.4 | -3.8 | 15.8 | 13.2 | x
O=C(c1cccc(F)c1)N1CCN(c2cccc(C(F)(F)F)c2)CC1 | -0.8 | -12.8 | 1.1 | x | x
O=C(Oc1ccccc1)c1cc2ccccc2o1 | -0.8 | 0.5 | 13.2 | -4.7 | x
Oc1cccc(/C=N/n2c(C3CCCCC3)n[nH]c2=S)c1 | 1.6 | 0.2 | -3.5 | 12.6 | x
O=C(NC(=S)Nc1nc2c(s1)CCCC2)c1ccccc1 | x | -18.0 | 22.7 | x | x
COc1ccc(/C=C/C(=O)c2ccc3ccccc3c2O)cc1CN1CCOCC1 | 1.8 | 8.1 | 4.0 | -21.3 | x
N#CC1=C(c2ccccc2)/C(=C/c2ccccc2)OC1=O | 65.8* | -15.3 | 20.4 | -2.5 | 87.4*
Cc1ccc(C(=O)/C=C/C(=O)c2ccc(C)cc2)cc1 | 41.6* | -19.4 | -5.8 | 67.2 | 73.1*
O=C(Nc1nc(-c2cccs2)c(-c2ccccc2)s1)c1ccco1 | 9.7 | 15.2 | -8.5 | -7.4 | x
COc1ccc(S(=O)(=O)N(C)c2ccc(C(=O)Nc3ccccc3C(=O)N3CCOCC3)cc2)cc1 | 2.6 | 10.7 | 4.5 | -1.4 | x
O=C(Nc1nc(-c2ccccc2)cs1)c1ccc(N2CCOCC2)c([N+](=O)[O-])c1 | 69.8* | -7.9 | -15.2 | -2.3 | 36.7
COCCCNC(=O)C(C)N1c2cccc3cccc(c23)S1(=O)=O (stereo not given) | 0.3 | 8.2 | 17.8 | -85.0 | x
CC(=O)NC(Cc1ccc(C)cc1)C(=O)NC1CCN(c2ncccc2[N+](=O)[O-])CC1 (stereo not given) | 1.3 | 11.2 | -1.1 | -0.6 | x
O=C(O)C1=CC[C@@H](c2ccc(Cl)cc2)N(S(=O)(=O)c2ccc(Cl)cc2)[C@H]1c1ccccc1 | 40.4* | 4.3 | x | -1.5 | 4.3
SMILES | NTR1 agonist | H9c2 protect | UBC9 SUMO inh | ALR inh | NTR1 ag conf
Cc1ccc(C)n1-c1ncc(Br)cn1 | -1.6 | 6.1 | 27.0 | -4.1 | x
Cc1cc(C)n(-c2nc(N(c3ccccc3)c3ccccc3)nc(-n3nc(C)cc3C)n2)n1 | 83.7* | -19.1 | 1.2 | x | 74.8*
CC(C)Nc1nc(-c2ccccc2)nc(-n2ccnc2)n1 | 4.5 | 12.3 | 12.5 | -2.8 | x
O=C(N/N=C/c1ccc(F)c(F)c1)c1cccc(S(=O)(=O)N2CCCCC2)c1 | 4.4 | 6.3 | x | x | x
COc1ccc(/C=C/C(=O)c2ccc(C)c([N+](=O)[O-])c2)cc1O | 43.1* | -7.6 | 5.2 | 34.9 | 25.1
CC(=O)C1=C(O)C(=O)N(c2ccc(C(=O)O)cc2)C1c1ccc([N+](=O)[O-])cc1 (stereo not given) | 0.2 | 4.1 | 4.7 | 43.4 | x
COc1ccccc1/C=C\C=N\n1c(-c2ccc(Cl)cc2)n[nH]c1=S | 48.6* | -10.6 | 4.5 | 4.8 | 9.4

Screening results deposited in PubChem by several laboratories.
